Biological target: Follistatin-related protein 3 (Homo sapiens) (UniProt O95633)
Experiment: FSTL3 binders on small-molecule microarrays, primary screen, biochemical, small-molecule microarray, 635 nm fluorescence (AID 1105);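 also: score merges emission near 667 nm and signal to noise per printed spot across three slides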
Settings: FSTL3 binding, higher = more signal

Follistatin-related protein 3 (Homo sapiens), sequence (O95633 whole entry, looked up): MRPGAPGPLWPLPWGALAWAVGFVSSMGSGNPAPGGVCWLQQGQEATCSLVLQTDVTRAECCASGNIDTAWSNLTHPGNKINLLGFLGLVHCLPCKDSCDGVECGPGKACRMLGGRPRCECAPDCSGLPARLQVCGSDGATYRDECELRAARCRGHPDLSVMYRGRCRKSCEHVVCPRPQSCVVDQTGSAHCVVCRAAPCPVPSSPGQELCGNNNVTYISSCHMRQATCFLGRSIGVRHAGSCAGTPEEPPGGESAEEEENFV

SMILES | composite z-score
COc1ccccc1CN1C(=O)c2ccccc2[C@@H](C(=O)NCC(C)C)[C@@H]1c1ccc(CO)cc1 | 0.0144
COC(=O)C(CC#Cc1ccc2c(c1)[C@]1(C(=O)N2)[C@H](c2ccc(O)cc2)N2[C@H](c3ccccc3)[C@H](c3ccccc3)OC(=O)[C@H]2[C@@H]1C(N)=O)C(=O)OC | -1.89
CCCC[C@@H](O)C1=C(COc2ccccc2)Cn2c(=O)n(-c3ccccc3)c(=O)n2[C@H]1CO | -0.423
NC(=O)[C@H]1[C@@H]2C(=O)O[C@@H](c3ccccc3)[C@@H](c3ccccc3)N2[C@@H](c2ccc(O)cc2)[C@]12C(=O)Nc1ccc(C#CC3(O)CCCCCC3)cc12 | 1.42
CCCN1C(=O)[C@@]2(Cc3ccccc3)N=C(c3ccc(OCCCO)cc3)O[C@H]2c2ccccc21 | 0.63
COC(=O)[C@@]1(Cc2ccc(OC)cc2)[C@H]2c3cc(C(=O)N4CCCC4)n(CCc4ccc(O)c(OC)c4)c3C[C@H]2CN1C(=O)c1ccccc1 | -0.892
COCCOC(=O)N1C(=O)[C@@]2(c3cc(C#Cc4ccc(OC)cc4)ccc31)[C@H](C(=O)N1CCc3cc(OC)c(OC)cc3C1)[C@H]1C(=O)O[C@H](c3ccccc3)[C@H](c3ccccc3)N1[C@@H]2c1ccc(OCCO)cc1 | 0.997
C[N+](C)(C)CCCCCCNC(=O)[C@@H]1C[C@@H]2C(=O)NCC(=O)N2[C@@H]1c1ccc(O)cc1 | 1.39
COCCCNC(=O)[C@]1(CCS(=O)(=O)c2ccccc2)N=C(c2ccc(OCCCO)cc2)O[C@@H]1c1ccccc1 | 0.485
C[C@@]1([C@@H](NC(=O)c2cccs2)c2ccc(-c3ccccc3)cc2)C[C@H]1C1CCCCC1 | -0.671
COc1cccc(C[C@H]2C[C@@H](CO[Si](C(C)C)(C(C)C)C(C)C)N3C(=O)[C@]4(C(C)=O)O[C@]23[C@H]2C(=O)N(C)C(=O)[C@H]24)c1 | 1.09
[N-]=[N+]=Nc1ccccc1[C@@H]1OC(c2ccc(OCCCO)cc2)=N[C@]1(CCS(=O)(=O)c1ccccc1)C(=O)NCc1ccccc1 | 1.18
C=CC[C@@]1(C(=O)NCCN2CCOCC2)N=C(c2ccc(OCCCO)cc2)O[C@@H]1c1ccccc1 | 1.22
COC(=O)C(CC#Cc1ccc2c(c1)[C@]1(C(=O)N2)[C@H](c2ccc(OCCO)cc2)N2[C@H](c3ccccc3)[C@H](c3ccccc3)OC(=O)[C@H]2[C@@H]1C(=O)O)C(=O)OC | 0.808
COC(=O)c1ccc(OC)c(/C=C\CC(CCc2ccccc2)OC(C)=O)c1 (configuration not stated) | 0.21
COCC1=C([C@H](O)CCc2ccccc2)[C@H](CO)[C@@H]2C(=O)N(C)C(=O)[C@@H]2C1 | 0.0826
COc1cc(NN2C(C(O)c3ccc(I)cc3)C=CC3C(=O)N(C)C(=O)C32)cc(OC)c1OC (configuration not stated) | -0.602
CC(C)N1C(=O)c2ccccc2[C@](C)(C(=O)O)[C@@H]1c1ccc(CO)cc1 | -0.638
NC(=O)NCC#Cc1ccc2c(c1)[C@]1(C(=O)N2)[C@H](c2ccc(O)cc2)N2[C@H](c3ccccc3)[C@H](c3ccccc3)OC(=O)[C@H]2[C@@H]1C(N)=O | -0.934
CCCCC(CC)C(O)C1C=CC2C(=O)NC(=O)C2N1Nc1ccccn1 (configuration not stated) | 0.768
COC(=O)[C@@]1(Cc2ccccc2)[C@H]2c3cc(C(=O)N4CCCC4)n(Cc4ccc(OC(F)(F)F)cc4)c3C[C@H]2CN1C(=O)c1ccccc1 | 0.685
C=C(COC)C(=O)CC[C@H](OC(=O)c1ccccc1-c1ccccc1C(=O)O)c1ccc(OCCO)cc1 | 1.05

Biological target: Dickkopf-related protein 1 (Homo sapiens) (UniProt O94907)
Experiment: DKK1 binders on small-molecule microarrays, primary screen, biochemical, small-molecule microarray, 635 nm fluorescence scan (AID 1106);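 also: score merges emission near 667 nm with signal to noise over three replicate slides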
Settings: DKK1 binding, higher = more signal

Dickkopf-related protein 1 (Homo sapiens), sequence (O94907 whole entry, looked up): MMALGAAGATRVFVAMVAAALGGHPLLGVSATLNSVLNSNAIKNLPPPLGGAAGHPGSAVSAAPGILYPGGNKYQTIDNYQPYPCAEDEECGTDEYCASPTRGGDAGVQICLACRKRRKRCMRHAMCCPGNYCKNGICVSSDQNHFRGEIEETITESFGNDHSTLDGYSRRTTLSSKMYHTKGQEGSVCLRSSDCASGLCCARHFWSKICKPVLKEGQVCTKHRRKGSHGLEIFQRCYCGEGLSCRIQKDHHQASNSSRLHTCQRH

SMILES | composite z-score
C=C[C@@H](O)[C@H]1CC(c2ccccc2)=NO1 | 0.271
COC(=O)[C@]1(Cc2ccccc2CN=[N+]=[N-])N=C(c2ccc(OCCCO)cc2)O[C@@H]1c1ccccc1CN=[N+]=[N-] | 0.127
O=C1C2C=CC(C(O)c3cccc4ccccc34)N(Nc3ccccc3)C2C(=O)N1c1ccccc1 (configuration not stated) | 0.0156
O=C(O)[C@@]1(Cc2ccccc2)COC(c2ccc(OCCCO)cc2)=N1 | -0.91
O=C1c2ccccc2[C@](Cc2ccccc2I)(C(=O)NC2CC2)[C@H](c2ccc(CO)cc2)N1Cc1ccccc1Cl | 0.0978
O=C(NCc1ccccc1)[C@]1(Cc2ccccc2)N=C(c2ccc(OCCCO)cc2)O[C@@H]1c1ccccc1 | -0.565
COCCCNC(=O)[C@@H]1c2ccccc2C(=O)N(Cc2cc(F)cc(C(F)(F)F)c2)[C@H]1c1ccc(CO)cc1 | -1.35
COC(=O)[C@@]1(Cc2ccc(OC)cc2)[C@H]2c3cc(C(=O)N4CCCC4)n(CCF)c3C[C@H]2CN1C(=O)c1ccccc1 | -0.226
Cc1ccc(C(C)CC(O)C2C=CC3C(=O)N(Cc4ccccc4)C(=O)C3N2n2cnnc2)o1 (configuration not stated) | -0.484
CN1C(=O)C2C=CC(C(O)c3cccc4ccccc34)N(NC(=O)OC(C)(C)C)C2C1=O (configuration not stated) | -0.123
O=C1N(Cc2ccccc2)c2ccccc2[C@H]2OC(c3ccc(OCCCO)cc3)=N[C@@]12CCS(=O)(=O)c1ccccc1 | 0.379
COC(=O)[C@@]1(Cc2ccccc2)[C@H]2c3cc(C(=O)N4CCCC4)n(Cc4ccccc4)c3C[C@H]2CN1C(=O)c1ccccc1 | -0.197
CCOC(=O)C[C@H]1[C@H](OC(=O)c2ccccc2-c2ccccc2)[C@@H](NC(=O)c2ccccc2)c2cc(OCCCO)ccc2N1C(=O)Cc1ccc(OC)cc1 | -0.0633
COc1ccccc1CN1C(=O)c2ccccc2[C@@H](C(=O)NCC(C)C)[C@@H]1c1ccc(CO)cc1 | 0.213
COC(=O)C(CC#Cc1ccc2c(c1)[C@]1(C(=O)N2)[C@H](c2ccc(O)cc2)N2[C@H](c3ccccc3)[C@H](c3ccccc3)OC(=O)[C@H]2[C@@H]1C(N)=O)C(=O)OC | -0.841
CCCC[C@@H](O)C1=C(COc2ccccc2)Cn2c(=O)n(-c3ccccc3)c(=O)n2[C@H]1CO | -0.0681
NC(=O)[C@H]1[C@@H]2C(=O)O[C@@H](c3ccccc3)[C@@H](c3ccccc3)N2[C@@H](c2ccc(O)cc2)[C@]12C(=O)Nc1ccc(C#CC3(O)CCCCCC3)cc12 | 0.573
CCCN1C(=O)[C@@]2(Cc3ccccc3)N=C(c3ccc(OCCCO)cc3)O[C@H]2c2ccccc21 | -0.234

SMILES | composite z-score
COC(=O)[C@@]1(Cc2ccc(OC)cc2)[C@H]2c3cc(C(=O)N4CCCC4)n(CCc4ccc(O)c(OC)c4)c3C[C@H]2CN1C(=O)c1ccccc1 | -1.13
COCCOC(=O)N1C(=O)[C@@]2(c3cc(C#Cc4ccc(OC)cc4)ccc31)[C@H](C(=O)N1CCc3cc(OC)c(OC)cc3C1)[C@H]1C(=O)O[C@H](c3ccccc3)[C@H](c3ccccc3)N1[C@@H]2c1ccc(OCCO)cc1 | 0.588
C[N+](C)(C)CCCCCCNC(=O)[C@@H]1C[C@@H]2C(=O)NCC(=O)N2[C@@H]1c1ccc(O)cc1 | 1.19
COCCCNC(=O)[C@]1(CCS(=O)(=O)c2ccccc2)N=C(c2ccc(OCCCO)cc2)O[C@@H]1c1ccccc1 | 0.0266
C[C@@]1([C@@H](NC(=O)c2cccs2)c2ccc(-c3ccccc3)cc2)C[C@H]1C1CCCCC1 | 0.0374
COc1cccc(C[C@H]2C[C@@H](CO[Si](C(C)C)(C(C)C)C(C)C)N3C(=O)[C@]4(C(C)=O)O[C@]23[C@H]2C(=O)N(C)C(=O)[C@H]24)c1 | 0.53
[N-]=[N+]=Nc1ccccc1[C@@H]1OC(c2ccc(OCCCO)cc2)=N[C@]1(CCS(=O)(=O)c1ccccc1)C(=O)NCc1ccccc1 | -0.244
C=CC[C@@]1(C(=O)NCCN2CCOCC2)N=C(c2ccc(OCCCO)cc2)O[C@@H]1c1ccccc1 | 0.785
COC(=O)C(CC#Cc1ccc2c(c1)[C@]1(C(=O)N2)[C@H](c2ccc(OCCO)cc2)N2[C@H](c3ccccc3)[C@H](c3ccccc3)OC(=O)[C@H]2[C@@H]1C(=O)O)C(=O)OC | 0.119
COC(=O)c1ccc(OC)c(/C=C\CC(CCc2ccccc2)OC(C)=O)c1 (configuration not stated) | 0.239
COCC1=C([C@H](O)CCc2ccccc2)[C@H](CO)[C@@H]2C(=O)N(C)C(=O)[C@@H]2C1 | 0.408
COc1cc(NN2C(C(O)c3ccc(I)cc3)C=CC3C(=O)N(C)C(=O)C32)cc(OC)c1OC (configuration not stated) | -1.18
CC(C)N1C(=O)c2ccccc2[C@](C)(C(=O)O)[C@@H]1c1ccc(CO)cc1 | -1.06
NC(=O)NCC#Cc1ccc2c(c1)[C@]1(C(=O)N2)[C@H](c2ccc(O)cc2)N2[C@H](c3ccccc3)[C@H](c3ccccc3)OC(=O)[C@H]2[C@@H]1C(N)=O | -0.343
CCCCC(CC)C(O)C1C=CC2C(=O)NC(=O)C2N1Nc1ccccn1 (configuration not stated) | 0.112
COC(=O)[C@@]1(Cc2ccccc2)[C@H]2c3cc(C(=O)N4CCCC4)n(Cc4ccc(OC(F)(F)F)cc4)c3C[C@H]2CN1C(=O)c1ccccc1 | -0.909
C=C(COC)C(=O)CC[C@H](OC(=O)c1ccccc1-c1ccccc1C(=O)O)c1ccc(OCCO)cc1 | 0.701

Reference: PubChem BioAssay
